The list is not random: actives were taken first. Their share in the collection is about 2.1%.
SIRT5 block = SIRT5 desuccinylase inhibitors, primary screen, biochemical, fluorescence imaging, single point, set 5; 1.1% of 330,000 active; inhibition, % at 15 µM; NAD-dependent protein deacylase sirtuin-5, mitochondrial (Homo sapiens), Q9NXA8; Purified SirT5, succinyl-peptide AMC, trypsin-coupled fluorescence; in the data active = inhibition above about 15%
NSD2 HMT inh = NSD2 histone methyltransferase inhibitors, primary screen, biochemical, AlphaScreen, single concentration, set 2. 0.54% of 310,000 active. Histone-lysine N-methyltransferase NSD2 (Homo sapiens), O96028. NSD2 peptide methylation, 120 min. inhibition, % at 12.5 µM; in the data active = inhibition above about 50%
Target sequence (O96028 whole entry, looked up): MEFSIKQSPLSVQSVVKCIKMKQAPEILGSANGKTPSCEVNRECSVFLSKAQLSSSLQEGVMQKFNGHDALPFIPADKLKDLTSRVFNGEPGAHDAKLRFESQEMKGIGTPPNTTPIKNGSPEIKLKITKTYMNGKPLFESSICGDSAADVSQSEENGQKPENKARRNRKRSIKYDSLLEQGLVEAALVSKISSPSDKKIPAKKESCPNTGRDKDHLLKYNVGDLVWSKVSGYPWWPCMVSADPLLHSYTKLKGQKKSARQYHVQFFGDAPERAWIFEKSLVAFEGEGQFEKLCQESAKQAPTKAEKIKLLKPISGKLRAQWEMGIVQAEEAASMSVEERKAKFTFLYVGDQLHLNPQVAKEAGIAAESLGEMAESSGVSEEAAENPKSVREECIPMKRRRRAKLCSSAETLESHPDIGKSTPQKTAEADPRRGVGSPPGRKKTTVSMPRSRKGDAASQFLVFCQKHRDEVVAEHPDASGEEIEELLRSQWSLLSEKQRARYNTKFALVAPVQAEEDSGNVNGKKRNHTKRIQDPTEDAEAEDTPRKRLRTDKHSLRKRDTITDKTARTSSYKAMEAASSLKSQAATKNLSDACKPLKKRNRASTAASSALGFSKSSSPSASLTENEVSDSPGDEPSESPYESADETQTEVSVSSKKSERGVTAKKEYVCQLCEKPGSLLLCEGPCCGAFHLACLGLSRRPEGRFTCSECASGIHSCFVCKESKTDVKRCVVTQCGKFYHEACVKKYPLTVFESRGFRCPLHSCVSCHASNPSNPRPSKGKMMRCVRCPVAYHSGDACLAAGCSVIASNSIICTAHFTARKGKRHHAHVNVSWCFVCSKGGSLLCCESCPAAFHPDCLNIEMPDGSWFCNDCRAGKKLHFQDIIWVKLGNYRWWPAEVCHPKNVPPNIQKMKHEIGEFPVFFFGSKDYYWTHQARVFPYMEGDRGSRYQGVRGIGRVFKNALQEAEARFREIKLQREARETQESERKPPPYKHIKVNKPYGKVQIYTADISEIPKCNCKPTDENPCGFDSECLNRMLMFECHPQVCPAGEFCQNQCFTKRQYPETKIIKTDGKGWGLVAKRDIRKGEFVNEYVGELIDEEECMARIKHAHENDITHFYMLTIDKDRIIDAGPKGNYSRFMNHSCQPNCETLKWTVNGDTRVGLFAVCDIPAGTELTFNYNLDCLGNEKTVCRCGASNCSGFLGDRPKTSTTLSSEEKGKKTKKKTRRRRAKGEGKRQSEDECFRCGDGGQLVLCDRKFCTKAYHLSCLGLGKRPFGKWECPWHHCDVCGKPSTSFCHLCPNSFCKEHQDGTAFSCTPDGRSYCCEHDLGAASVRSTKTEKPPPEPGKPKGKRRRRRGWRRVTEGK
Casp6 inh = human caspase-6 inhibitors, primary screen, biochemical, VEID-R110 fluorescence, single point, set 2; purified caspase-6, Z-VEID-R110 cleavage fluorescence; inhibition, % at 12.5 µM; 0.53% of 350,000 active;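 active = mean inhibition across replicates at least about 35%, with every replicate also reaching that limit, limit read from the data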;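 also: 0% = median of neutral control wells and 100% = no fluorescence left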
PfHsp90 yeast 2 = growth inhibition of PfHsp90-expressing yeast, primary screen, antimalarial PfHsp90 inhibitor project, S. cerevisiae, BacTiter-Glo luminescence, single point, set 2; BacTiter-Glo ATP, 48 h; yeast lacking PDR1 and PDR3 efflux regulators; inhibition, % at 9.4 µM; 0.32% of 310,000 active; AID 504621, 2011;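 active = every replicate shows inhibition above about 80%, whatever the replicate mean, limit read from the data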;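 also: 0% = DMSO neutral controls and 100% = 20 µM radicicol positive controls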
ARNT TACC3 PPI = disruptors of ARNT/TACC3 protein interaction, primary screen, biochemical, AlphaScreen, single concentration; AID 623870, 2012; inhibition, % at 9.99 µM; AlphaScreen His-ARNT PAS-B/GST-TACC3 binding, luminescence; TACC3 fragment carries E629A point mutation; 0.66% of 390,000 active;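 active = mean inhibition of replicates at least 50% and at least half of replicates each reaching 50%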;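 also: 0% = complete ARNT plus TACC3 wells and 100% = ARNT alone without TACC3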
The depositor's hits bear a star; / = not tested or not shown.

SMILES	SIRT5 block	NSD2 HMT inh	Casp6 inh	PfHsp90 yeast 2	ARNT TACC3 PPI
C[C@@H]1CN([C@H](C)CO)C(=O)c2cc(N(C)C)ccc2O[C@H]1CN(C)C(=O)Nc1ccc(F)cc1	34*	/	-1	/	-6
CC(C)(C)NC(=O)C(c1ccccn1)N(C(=O)c1csnn1)C1CCCC1 (stereo unspecified)	27*	-3	-4	0	0
O=C(C[C@H]1CC[C@@H](NC(=O)C2CC2)[C@H](CO)O1)NCc1ccccc1Cl	-4	/	1	/	-9
Cc1cc(C)c2nc(N3CCC(C(=O)NCC4CCCO4)CC3)sc2c1 (stereo unspecified)	27*	-3	3	23	7
COc1cccc2sc(NNC(=O)COc3ccccc3)nc12	5	-2	-1	14	-3
Cc1ccc(C(=O)N/N=C/c2ccc(-c3ccccc3[N+](=O)[O-])o2)cn1	4	3	4	-2	27*
Cc1onc(-c2ccc(Cl)cc2Cl)c1-c1csc(N/N=C/c2ccccc2Cl)n1	/	-1	38*	2	-5
C[C@@H]1CN([C@@H](C)CO)C(=O)Cc2cc(NC(=O)Cc3ccccc3)ccc2O[C@H]1CN(C)Cc1ccc(C(F)(F)F)cc1	13	/	1	/	3
C[C@H](CO)N1C[C@H](C)[C@@H](CN(C)Cc2ccc(Oc3ccccc3)cc2)Oc2ccc(NS(=O)(=O)c3ccccc3)cc2CC1=O	14	/	1	/	17
CCOc1cc(/C=N/Nc2ccc(C(=O)O)cc2)ccc1OC(=O)c1ccccc1C	26*	5	14	19	-30
CO[C@@H]1CC[C@@H]2CCN(C)C(=O)[C@@H](C)CN(C)C(=O)c3cccc(C#N)c3OC[C@@H]1O2	5	/	5	/	33
CCNc1nc(NC(C)C)nc(SCCOC(=O)c2ccccc2)n1	2	-3	-7	-6	-5
CCCCN1C(=O)C(O)=C(C(C)=O)C1c1ccccc1[N+](=O)[O-] (stereo unspecified)	24*	-1	4	11	-9
COc1ccccc1C(=O)N1C[C@@H]2[C@H](c3ccccc31)[C@@H](CO)N2C(=O)C1CCCC1	1	/	0	/	-9
Cc1nc2c(-c3ccc(F)cc3)cnn2c2c1CCC2	-2	-5	56*	3	/
O=C(C[C@H]1C[C@@H]2c3cc(NC(=O)Nc4ccccc4F)ccc3O[C@@H]2[C@H](CO)O1)NCc1ccncc1	1	/	-1	/	-2
COc1cc(-c2nnc(NC(=O)CS(=O)(=O)c3ccc(C)cc3)o2)cc(OC)c1OC	1	-2	9	-9	45*
O=C(C[C@@H]1CC[C@H]2[C@@H](COC[C@@H](O)CN2C(=O)Nc2ccc(Cl)c(Cl)c2)O1)NCc1ccccc1	-2	/	-2	/	10
CCC(=O)N[C@@H]1CC[C@@H](CCn2cc(CN(C)C)nn2)O[C@H]1CO	-4	/	-3	/	0
CCCNC(=O)Nc1ccc2c(c1)OC[C@H](C)N(Cc1ccc(-c3ccccn3)cc1)C[C@H](C)[C@H](OC)CN(C)C2=O	/	/	-3	/	3
Cc1cc(=O)[nH]c(N/N=C/c2c(C)nn(-c3ccccc3)c2Cl)n1	16*	8	0	-36	4
COc1ccc(S(=O)(=O)Nc2ccc3c(c2)C(=O)N([C@H](C)CO)C[C@H](C)[C@@H](CN(C)Cc2ccccc2)O3)cc1	-3	/	/	/	-2
Cc1cccc(C)c1NC(=O)CN(C)C(=O)c1cccc(-n2cccc2)c1	-2	-1	15	-4	1
CCCCC(=O)NC(c1ccco1)c1cc(Cl)c2cccnc2c1O (stereo unspecified)	1	-1	2	105*	11
COCC(=O)N1CC[C@@H]2[C@H]1c1cc(C#Cc3ccc(OC)cc3)ccc1N[C@@H]2CO	4	/	0	/	10
SMILES	SIRT5 block	NSD2 HMT inh	Casp6 inh	PfHsp90 yeast 2	ARNT TACC3 PPI
COC(=O)CCC(=O)OC1(C)C(=O)C=C2C=C(C3CC3)N(CCc3ccccn3)C=C2C1=O (stereo unspecified)	-2	/	31	7	11*
O=C(C[C@@H]1C=C[C@H](NS(=O)(=O)c2ccccc2F)[C@H](CO)O1)NCCCN1CCOCC1	-4	/	-1	/	-2
Oc1ccc(Br)cc1CNc1cnc2ccccc2c1	-3	-1	4	-35	-2
CCOc1ccc(NC(=O)COC(=O)Cc2ccsc2)cc1	20*	-3	-1	32	4
O=S1(=O)CC(N2CCCC2)CN1Cc1cn(Cc2ccccc2)nn1 (stereo unspecified)	28*	/	1	/	/
C/C(=N\Nc1ccc(Cl)c(C(=O)O)c1)c1ccc2c(c1)OCO2	0	/	3	-21	-1
C[C@@H]1CN([C@H](C)CO)C(=O)c2cc(NC(=O)NC3CCCCC3)ccc2O[C@H]1CN(C)Cc1ccc2c(c1)OCO2	/	/	0	/	/
CO[C@H]1CN(C)C(=O)c2ccc(NC(=O)C3CC3)cc2OC[C@@H](C)N(Cc2ccncc2)C[C@H]1C	-3	/	1	/	-2
Cc1ccc(S(=O)(=O)Nc2cccc3c2O[C@@H](CN(C)Cc2ccc4c(c2)OCO4)[C@@H](C)CN([C@H](C)CO)C3=O)cc1	15*	/	3	/	-10
CCC1C/C(=C\c2cccnc2)C(=O)/C(=C/c2cccnc2)C1 (stereo unspecified)	1	/	17	100*	-3
Cc1noc(C)c1NC(=O)Nc1ccc2c(c1)CC(=O)N([C@@H](C)CO)C[C@H](C)[C@@H](CN(C)C(=O)NC(C)C)O2	/	/	/	/	-52
CC(C)CC#Cc1ccc2c(c1)O[C@@H](CN(C)C(=O)CC1CC1)[C@H](C)CN([C@H](C)CO)S2(=O)=O	-5	/	/	/	/
O=C(Nc1nnc(-c2ccco2)o1)c1ccc(N2C(=O)CCC2=O)cc1	0	-3	28	/	58*
CC(C)C(=O)NC(c1ccccc1)c1cc([N+](=O)[O-])c2cccnc2c1O (stereo unspecified)	1	0	8	-24	0
CC1=NN(C(N)=S)C(=O)C1N=Nc1cccc(C)c1 (stereo unspecified)	-4	1	4	-29	-1
CS(=O)(=O)N1CC2(C1)[C@H](c1ccccc1)[C@@H](CO)N2Cc1ccccn1	-1	/	0	/	/
COc1ccc(S(=O)(=O)Nc2ccc3c(c2)C(=O)N([C@H](C)CO)C[C@@H](C)[C@@H](CN(C)Cc2ccc(Cl)c(Cl)c2)O3)cc1	19*	/	0	/	11
O=[N+]([O-])c1ccc(NC(c2ccccc2)c2ccc3cccnc3c2O)cc1 (stereo unspecified)	1	-2	-3	113*	-9
Cc1noc(C)c1NC(=O)N(C)C[C@@H]1Oc2ccc(NC(=O)NC3CCCCC3)cc2CC(=O)N([C@H](C)CO)C[C@@H]1C	0	/	3	/	5
CC(C)NC(=O)Nc1ccc2c(c1)CC(=O)N([C@H](C)CO)C[C@@H](C)[C@H](CN(C)S(=O)(=O)c1cn(C)cn1)O2	-7	/	0	/	-5
CCOC(=O)c1c(C)nc(C)c(C(=O)OCC)c1-c1ccc(OC)cc1	26*	-2	-2	/	-1
C[C@H]1CN([C@@H](C)CO)C(=O)c2cc(C#CCN(C)C)cnc2O[C@H]1CN(C)S(=O)(=O)c1ccccc1	63*	/	-3	/	-2
COc1ccccc1/C=C/C(=O)OCC(=O)Nc1ccccc1Sc1ccccc1	18*	2	-2	18	-2

Assay outcomes (PubChem BioAssay)
